PubChem BioAssay AID1578 (Sanford-Burnham Center for Chemical Genomics, 2009)
“And” between values parts separate entries of the source, which are not always exact repeats. Equal entries are not always repeated. Out of some 290,000 compounds screened, about 3,000 (1%) were called active. Cut-off read from the data, not from the text of the source: active = inhibition mostly above about 36% (no sharp cut-off); inactive = mostly below about 34%. Many of the other results were omitted from the sample, so actives are more common in it than they were.

assay: NOD1 signaling inhibitors, primary screen, cell-based, luminescence, uHTS (AID 1578); conditions: NOD1-driven NF-kB luciferase reporter cells, at 4 µM, stronger effect = higher value;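 note: HEK-293T reporter cells stimulated with the NOD1 agonist gamma-tri-DAP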

Compound	inhibition
CC#CP(=O)(OC)C(O)(CF)c1ccccc1 (configuration not stated)	-41.2% (inactive)
CC1CCN(S(=O)(=O)c2ccc(NN=C(C#N)C#N)cc2)CC1	-29.8% (inactive)
Cc1ccc2cc(C=C(C#N)C#N)c(Cl)nc2c1	72.2% (active)
Cc1c(N=Nc2c(O)[nH]c(=S)[nH]c2=O)c(=O)n(-c2ccccc2)n1C	12.7% (inactive)
O=Cc1cn(Cc2ccccc2F)c2ccccc12	30.3% (inactive)
O=c1cccc2n1CC1CC2CN(C(c2cccc(F)c2)c2sc3ncnn3c2O)C1 (configuration not stated)	-12.7% (inactive)
C=CCn1c(O)c(C(CC)=NCc2cc(OC)cc(OC)c2)c(=O)[nH]c1=O	0.2% (inactive)
O=C1NC(=O)N(Cc2ccccc2)C(=O)/C1=C\c1ccco1	-5.6% (inactive)
Cc1cccc(CN2CCCN(Cc3ccc(Cl)cc3)S2(=O)=O)c1	2.2% (inactive)
CC(C)n1c(O)c(C2c3cc(Cl)ccc3Oc3[nH]c(=O)n(C(C)C)c(=O)c32)c(=O)[nH]c1=O (configuration not stated)	61.3% (active)
CCCCC(CC)COCCCN=Cc1c(O)[nH]c(=S)[nH]c1=O (configuration not stated)	34.9% (active)
CCN1C(=O)C(=C/C=C/c2ccco2)C(=O)N(CC)C1=S	-25.5% (inactive)
COC(=O)C1=Nc2ccccc2/C1=C\c1c(O)n(-c2ccc(Br)cc2)c(=O)[nH]c1=O	56.2% (inactive)
CN(C)c1ccc(C=C(C#N)C#N)cc1	-35.8% (inactive)
CC[C@@]1(O)C(=O)OCc2c1cc1n(c2=O)Cc2cc3c(NC(=O)CN)cccc3nc2-1	7.7% (inactive)
COc1ccc(CC2(CCc3ccncc3)C(=O)NC(=O)NC2=O)cc1	-26.1% (inactive)
COC(=O)C1=Nc2ccccc2/C1=C\c1c(O)n(-c2ccc(OC)cc2)c(=O)[nH]c1=O	9.9% (inactive)
Cc1ccc(-c2cc(-c3ccc(C)cc3)[n+](C)o2)cc1	26.6% (inactive)
C[C@]12CC[C@H]3C(CCC4(O)CC(O)CC[C@]34C=O)C1=CC[C@H]2c1ccc(=O)oc1 (some centres not stated)	60.3% (active)
C/C1=C\[C@@H](C)C/C=C/[C@H]2[C@@H]3O[C@]3(C)[C@@H](C)[C@H]3[C@H](Cc4c[nH]c5ccccc45)NC(=O)[C@]32C(=O)/C=C/C(=O)[C@@H]1O	-3.4% (inactive)
O=[N+]([O-])c1ccc(C2[C@H]3C(c4ccccc4)=NC4(CCCC4)N23)cc1 (some centres not stated)	-19.9% (inactive)
CCOC(=O)c1c(-n2c(C)cc(C=C3C(=O)NC(=O)NC3=O)c2C)sc2c1CCCC2	1.7% (inactive)
CCOC(=O)c1ccc(NC(=O)c2c(O)[nH]c(=O)[nH]c2=O)cc1	-19% (inactive)

Compound	inhibition
Cc1nc2cc(C(F)(F)F)ccc2n1C1CCN(Cc2nnnn2Cc2cccs2)CC1	-21.1% (inactive)
CN(CCCCC(=O)/C=N/O)Cc1ccccc1 (tested in a mixture with another compound)	-7.6% (inactive)
CCOC(=O)CNC(=S)N1CC2C[C@@H](C1)Cn1c2cccc1=O	0.7% (inactive)
O=C(Cc1ccccc1)Oc1cccc(-n2cnnn2)c1	-14.2% (inactive)
CCC(C)C12CN3CCN(CC(C)(C3)C1=O)C2 (configuration not stated)	4.3% (inactive)
CCN(CC)S(=O)(=O)c1ccc(NN=C(C#N)C#N)cc1	9.7% (inactive)
CCCCn1c(O)c(/C=C2/C=CC=N2)c(=O)[nH]c1=O	-7.3% (inactive)
CN1CCN(Cc2cc(C(C)(C)C)c(O)c(C(C)(C)C)c2)CC1	16.1% (inactive)
CN(C)CC1CSCCC1(O)c1ccccc1 (configuration not stated)	-5.3% (inactive)
O=C(CSC1c2ccccc2-c2ccccc21)N/N=C/c1ccccc1O	80.9% (active)
CCCCN1C(=O)/C(=C/C=C/c2ccco2)C(=O)NC1=S	-32.6% (inactive)
COCCCN=Cc1c(O)[nH]c(=S)[nH]c1=O	-7.3% (inactive)
C=C(C)Cn1c(=O)n(CC2CS2)c2ccccc21 (configuration not stated)	8.9% (inactive)
CNCC(C)c1ccccc1 (configuration not stated)	-8.7% (inactive)
CC(C)C(=O)c1cn(Cc2ccccc2C#N)c2ccccc12	-11.1% (inactive)
Cc1ccc(N2C(=O)NC(=O)/C(=C/C=C/c3ccco3)C2=O)cc1	87.4% (active)
O=c1[nH]c(=S)n(Cc2ccc(F)cc2)c(O)c1C=NCCCn1ccnc1	-9.5% (inactive)
Cc1cc(C)cc(N2C(=O)NC(=O)/C(=C\C=C\c3ccco3)C2=O)c1	67.1% (inactive)
CN(C)c1ccc(/C=C/C=C2/C(=O)NC(=O)N(c3ccccc3)C2=O)cc1	80.9% (active)
N#CC(C#N)=NNc1ccc(-n2ccc(C(F)(F)F)n2)cc1	36.7% (active)
Cc1cccc(N2CCN(CCc3ccccc3)CC2)c1C	11.9% (inactive)
COc1ccc(/C=C/C(=O)c2c(O)n(CCC3=CCCCC3)c(=O)[nH]c2=O)cc1	79.8% (active)
O=C(CNC(=O)OCc1ccccc1)NCC(=O)Nc1ccc(Br)cc1C(=O)c1ccccc1	22% (inactive)

Compound	inhibition
O=C1NC(c2cccnc2)Nc2sc3c(c21)CCCC3 (configuration not stated)	-24.5% (inactive)
CN(C)CC1Oc2ccccc2OC1(O)c1ccccc1 (configuration not stated)	56.4% (active)
CC(=O)Nc1ccc(CC(=O)N2CCN(Cc3ccccc3)CC2)cc1	25.2% (inactive)
O=[N+]([O-])c1ccc(N2CCNCC2)cc1Sc1ccccn1	-12.4% (inactive)
NC1=C([N+](=O)[O-])C(c2ccc3c(c2)OCO3)c2c(c3ccccc3oc2=O)O1 (configuration not stated)	-6% (inactive)
N#CC(C#N)=NNc1ccc(S(N)(=O)=O)cc1	-10.8% (inactive)
Cc1cc(=O)oc2cc(OCC(=O)N3CCC(C(=O)O)(c4ccccc4)CC3)ccc12	-7.5% (inactive)
COC(=O)[C@@H]1[C@@H](C(=O)OC)C2(c3ccccc3-c3ccccc32)N(c2ccc(Cl)cc2)N1C#N	-7.2% (inactive)
CNS(=O)(=O)c1ccc(N=Cc2c(O)n(-c3cccc(C)c3)c(=O)[nH]c2=O)cc1	-26.7% (inactive)
Cc1nn(Cc2ccccc2)c(Cl)c1C(=O)OCC(=O)Nc1cccc2ccccc12	-17.7% (inactive)
Cc1nc2cc(C(F)(F)F)ccc2n1C1CCN(Cc2nnnn2Cc2ccc3c(c2)OCO3)CC1	62.6% (active)
COc1cc(/C=C(/C)[N+](=O)[O-])ccc1OCc1ccccc1Cl	86.8% (active)
CCOc1ccc(-n2c(O)c(C=Nc3ccc(NC(C)=O)cc3)c(=O)[nH]c2=O)cc1	-7.1% (inactive)
c1cncc(C2CCCCN2)c1 (configuration not stated)	-6.3% (inactive)
CN1C(=O)C(=Cc2cn(CC#N)c3ccccc23)C(=O)N(C)C1=O	1.8% (inactive)
O=c1[nH]c(=O)n(Cc2ccccc2Cl)c(O)c1/C=C1/C=CC=N1	47.1% (active)
O=C(CN1CC=C(c2ccccc2)CC1)Nc1c(Cl)cccc1Cl	30.6% (inactive)
CC(=NCCCN1CCOCC1)c1c(O)n(-c2ccccc2C)c(=O)[nH]c1=O	-51.5% (inactive)
COc1ccc(-n2nc(C(=O)NCC(=O)N3CCC4(CC3)OCCO4)c3ccccc3c2=O)cc1	-47.4% (inactive)
Cc1cc(C)n(-c2ccc(NN=C(C#N)C#N)cc2)n1	41.2% (active)
CN1C(=O)/C(=C/C=C/c2ccco2)C(=O)NC1=S	-4.7% (inactive)
CNc1ccc2oc(C[C@H]3O[C@@]4(CC[C@H]3C)O[C@H]([C@H](C)C(=O)c3ccc[nH]3)[C@H](C)C[C@H]4C)nc2c1C(=O)O	76.2% (active)
CCN(CC)CCCN=Cc1c(O)n(CCc2ccc(F)cc2)c(=O)[nH]c1=O	19.7% (inactive)

Compound	inhibition
Cc1nc2cc(C(F)(F)F)ccc2n1C1CCN(Cc2nnnn2CCc2ccccc2)CC1	-27.2% (inactive)
CC(=O)c1c(O)n(-c2cccc(Cl)c2)c(=O)[nH]c1=O (tested in a mixture with another compound)	1.2% (inactive)
CCCCOP(=O)(OCCCC)/C(C#N)=C(/C)O	-14.2% (inactive)
CN[C@H]1C[C@H]2O[C@@](C)([C@H]1OC)n1c3ccccc3c3c4c(c5c6ccccc6n2c5c31)C(=O)NC4	1.7% (inactive)
CC(C)(C)c1cc([N+](=O)[O-])cc(C(C)(C)C)c1O	67.8% (active)
Cc1ccc(-c2nc3ccccc3c(=O)n2-c2ccncc2)cc1	-34.6% (inactive)
CCN(CC)CCN=Cc1c(O)n(Cc2ccco2)c(=O)[nH]c1=O	-5.5% (inactive)
CC(=O)OC(C)(C)/C=C/C(=O)C(C)(O)C1[C@H](O)C[C@@]2(C)C3CC=C4C(CC[C@@H](O)C4(C)C)[C@]3(CO)C(=O)C[C@]12C (some centres not stated)	12% (inactive)
COC(=O)C(C)Oc1cc(C)cc2oc(=O)c3c(c12)CCCC3 (configuration not stated)	-9.2% (inactive)
COc1cccc([C@@]2(O)CCCC[C@@H]2CN(C)C)c1	-1.9% (inactive) and 1.4% (inactive)
Cc1ccccc1NC(=O)CCl	18.4% (inactive)
CC12CC[C@H]3[C@@H](CCC4(O)C[C@H](O)CCC34/C=N/NC(=O)c3ccccc3Cl)C1(O)CCC2C1=CC(=O)OC1 (some centres not stated)	3% (inactive)
Cc1ccc(OCC(=O)N2CCN(C3CCC(c4ccccc4)CC3)CC2)cc1 (configuration not stated)	-32.4% (inactive)
O=C(/C=C/c1ccc2c(c1)OCO2)c1c(O)n(CCC2=CCCCC2)c(=O)[nH]c1=O	34.4% (inactive)
COC(=O)c1ccc(NC(=O)CSc2nc3ccc(N4C(=O)C5C6C=CC(C6)C5C4=O)cc3s2)cc1 (configuration not stated)	104% (active)
O=C1NC(=O)N(Cc2ccccc2)C(=O)/C1=C\C=C\c1ccco1	61.5% (active)
COc1ccc(/C=C/C(=O)c2c(O)n(CCC3=CCCCC3)c(=O)[nH]c2=O)cc1OC	14.2% (inactive)
Cn1cc(/C=C2\C(=O)NC(=O)N(c3ccccc3)C2=O)c2ccccc21	-3.2% (inactive)
C/C(=N\N1CCCCCC1)c1c(O)n(C2CCCCC2)c(=O)[nH]c1=O	-7.2% (inactive)
O=C1NC(=S)NC(=O)C1=Cc1cccc2cc3ccccc3cc12	59.4% (active)
CCOC(=O)CNC(=O)CNC(=O)C(Cc1ccc(N(CCCl)CCCl)cc1)NC(C)=O (configuration not stated)	-43.1% (inactive)
O=P(O)(O)C#Cc1ccccc1	-12.9% (inactive)
CC(C)n1c(=O)c(C=Nc2ccc(S(N)(=O)=O)cc2)c(O)n(Cc2ccco2)c1=O	-37.7% (inactive)
